From PubChem BioAssay AID504832 (National Center for Advancing Translational Sciences (NCATS), 2011) come the findings set out here.

About 18,000 (5.8%) of roughly 310,000 compounds were called active. Inconclusive results (about 22%) are left out. What follows is part of a selection rich in actives, with near analogues and random picks from the rest. Values without a mark were called inactive. Calls come from the whole dose curve; as a rule, active = well fitted inhibition curve with a large enough effect; inconclusive = small, poorly fitted or top-dose-only effect, or another doubt; inactive = no such curve, though single readings can be large or run the other way.
% is set by controls: 0 for no effect and ±100 for the full control effect; potency is the fitted concentration of half-maximal effect.

A short description of this assay: Primary qHTS for delayed death inhibitors of the malarial parasite plastid, 48 hour incubation. The settings on record: P. falciparum luciferase growth in erythrocytes; series mostly up to 28.7 µM; activity change, negative = inhibition: at the top concentration. The method in brief: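 Luciferase-expressing P. falciparum in infected erythrocytes (2% hematocrit, 0.1% parasitemia final) in RPMI 1640/0.5% Albumax were exposed to compound for 48 hours at 37 C, 5% CO2; growth read as luminescence.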
In general terms: qHTS replaces the single test concentration by a dilution series.
As to `COCCNc1nnc(SCC(=O)NNC(=O)c2ccco2)s1`, the “activity change, negative = inhibition” value is -15%.

Take `CC(C)CCNC(=O)c1ccc2c(Cl)c3c(nc2c1)CCC3`: the “activity change, negative = inhibition” value is 50.2%.

Consider `Cc1cc(/C=C2/SC(=O)N(CC(=O)N3CCCC3)C2=O)c(C)n1C`, for which the “activity change, negative = inhibition” value was 5.8%.

As for `CC(C)Cc1nc(Nc2ccc(S(=O)(=O)N3CCCC3)cc2)c2nnn(Cc3ccccc3)c2n1`, the Potency is 4.65 µM (active).

In the case of `O=C(CC1C(=O)NCCN1C(=O)c1ccc([N+](=O)[O-])cc1)Nc1cccc(Cl)c1` (stereo not given), the “activity change, negative = inhibition” value was 2.97%.

With `CC(C)n1ncc2c(C(=O)NCc3ccccc3CN(C)C)cc(C3CC3)nc21`, the Potency is 11.7 µM (active).

Take `COc1ccccc1CNC(=O)CSc1nc(=O)n(Cc2ccncc2)c2c1CCC2`: the Potency was 11.7 µM (active).

Turning to `COc1ccc(CCn2c(-c3ccco3)nc3nc4ccccc4nc32)cc1OC`, the “activity change, negative = inhibition” value was -18.5%.

Regarding `CCCOc1ccc(C(=O)NCCc2ccccc2)cc1`, the “activity change, negative = inhibition” value is 252%.

As for `O=C(Nc1ccon1)c1sc2ccccc2c1Cl`, the “activity change, negative = inhibition” value is 21.9%.

With `CC(C)(C)c1cc(NC(=O)NN2CCOCC2)nn1-c1c(Cl)cc(Cl)cc1Cl`, the Potency was 10.4 µM (active).

As to `CC1=C(C(=O)OCC2CCCCC2)C(c2ccc(F)cc2)NC(=O)N1` (stereo not given), the “activity change, negative = inhibition” value was 29.1%.

Consider `O=C(COC(=O)c1cccc(Cl)c1)Nc1ccc2[nH]c(=O)[nH]c2c1`, for which the “activity change, negative = inhibition” value is -34.1%.

Take `COc1cc([N+](=O)[O-])ccc1NC(=O)COC(=O)CCOc1ccc(C)cc1`: the “activity change, negative = inhibition” value is -17.7%.

As for `Cn1c(SCC(=O)NC2CCCCC2)nnc1-c1ccc(N)cc1`, the “activity change, negative = inhibition” value was 59.1%.

On to `COc1ccc2oc(C(=O)NCc3ccco3)c(C)c2c1`, for which the “activity change, negative = inhibition” value was 42.9%.

For the compound `CC(C)c1ccc(S(=O)(=O)N2CCC3(CC2)OCCO3)cc1`, the “activity change, negative = inhibition” value is -3.34%.

As for `CN(C(=O)CCNC(=O)Cn1ccc2ccccc2c1=O)c1ccc(Br)cc1`, the “activity change, negative = inhibition” value is 23.2%.

For `CCc1ccc(-c2cc(C)no2)cc1S(=O)(=O)NCCc1ccc(S(N)(=O)=O)cc1`, the “activity change, negative = inhibition” value is -28.2%.

Consider `COc1ccc(OC)c(NC(=O)c2ccc3c(c2)C(=O)N(c2ccc(OC(C)=O)cc2)C3=O)c1`, for which the activity change, negative = inhibition was 0.907% [at 0.00184 µM].

`CCOc1cccc(SCc2noc(C(=O)NC(C)C)c2C(=O)O)c1`: the “activity change, negative = inhibition” value is 21.5%.

Take `O=C(c1ccc(OC2CCN(C/C=C/c3ccc(F)cc3)CC2)cc1)N1CCCCC1`: the Potency is 11.7 µM (active).

`COc1cc2ccccc2cc1C(=O)Nc1ccccc1C`: the “activity change, negative = inhibition” value is 194%.

Consider `CN(CC(=O)Nc1ccc(F)c(F)c1F)C(=O)C1CC(=O)N(C2CCCC2)C1` (stereo not given), for which the “activity change, negative = inhibition” value is 6.58%.

As to `O=C(Cc1c(Cl)cccc1Cl)NC1CC1`, the “activity change, negative = inhibition” value is 1.57%.
